The values below come from article PMC4336329 (PLoS ONE, 2015).

The structures appear in SMILES notation. Among all 310,000 compounds or so, about 2,200 (0.71%) showed an effect of 50% or more. Effects have a minus sign here. The list comes from a sample in which strong results are over-represented; it also holds similar structures and randomly drawn compounds.

The target in the test is human ether-à-go-go-related gene (hERG) potassium channel (human, UniProt Q12809). Kind of test: primary screen, population patch clamp on CHO cells stably expressing hERG; higher = less effect of the substance.
Chain of human ether-à-go-go-related gene (hERG) potassium channel (Q12809 whole entry, looked up): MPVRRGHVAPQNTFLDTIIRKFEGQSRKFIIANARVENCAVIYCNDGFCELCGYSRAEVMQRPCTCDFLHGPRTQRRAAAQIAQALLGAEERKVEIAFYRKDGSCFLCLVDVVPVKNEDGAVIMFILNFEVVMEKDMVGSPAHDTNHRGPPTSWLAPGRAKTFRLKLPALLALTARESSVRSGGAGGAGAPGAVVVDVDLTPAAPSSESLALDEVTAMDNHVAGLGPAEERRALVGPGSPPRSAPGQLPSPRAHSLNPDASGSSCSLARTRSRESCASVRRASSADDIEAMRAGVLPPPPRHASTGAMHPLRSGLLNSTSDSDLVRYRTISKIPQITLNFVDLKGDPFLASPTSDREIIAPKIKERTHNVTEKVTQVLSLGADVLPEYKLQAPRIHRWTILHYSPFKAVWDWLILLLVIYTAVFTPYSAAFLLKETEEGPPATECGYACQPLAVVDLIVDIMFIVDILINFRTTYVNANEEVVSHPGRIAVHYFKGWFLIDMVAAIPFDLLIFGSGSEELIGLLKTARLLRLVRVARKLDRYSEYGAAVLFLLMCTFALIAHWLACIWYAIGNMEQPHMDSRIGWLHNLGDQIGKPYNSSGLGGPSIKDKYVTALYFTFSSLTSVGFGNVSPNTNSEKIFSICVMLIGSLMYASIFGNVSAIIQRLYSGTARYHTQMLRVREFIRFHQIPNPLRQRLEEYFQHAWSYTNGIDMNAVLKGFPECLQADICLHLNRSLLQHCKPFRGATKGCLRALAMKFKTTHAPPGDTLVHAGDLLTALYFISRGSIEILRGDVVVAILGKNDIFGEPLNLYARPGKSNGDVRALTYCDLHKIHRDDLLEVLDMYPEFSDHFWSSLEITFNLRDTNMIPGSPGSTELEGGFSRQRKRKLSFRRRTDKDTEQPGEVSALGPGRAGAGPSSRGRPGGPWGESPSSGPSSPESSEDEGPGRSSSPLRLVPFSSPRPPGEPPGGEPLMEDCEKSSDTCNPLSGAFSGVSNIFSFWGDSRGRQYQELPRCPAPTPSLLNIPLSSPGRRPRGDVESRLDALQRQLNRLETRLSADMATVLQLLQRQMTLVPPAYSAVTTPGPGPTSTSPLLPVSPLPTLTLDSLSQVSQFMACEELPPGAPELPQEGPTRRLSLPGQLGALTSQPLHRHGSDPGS
As to `CCOc1ccc(C(=O)Nc2ccc(S(=O)(=O)N3C[C@@H]4C[C@@H](C3)c3cccc(=O)n3C4)cc2)cc1`, the “hERG current change (%, negative = inhibition) at 1uM” value turned out to be -1.43%. The value for `COc1ccc(N2C(=O)C3CCCN3C2c2ccc(F)cc2)cc1Cl` (centres unmarked) was 8.28%; that for `Cc1ccc(NC(=O)c2nn(C34CC5CC(CC(C5)C3)C4)cc2[N+](=O)[O-])cc1` was -2.47%.

With `CCC(C)N(C)Cc1cccc(C2(O)CCN(S(=O)(=O)c3ccc(F)c(C)c3)CC2)c1` (centres unmarked), the “hERG current change (%, negative = inhibition) at 1uM” value was -71.2%. For `CC1CC(C)CN(C(=O)c2cc3cc(Br)cc(Br)c3o2)C1` (centres unmarked) the value was 11.6%.

In the case of `Fc1ccc(C(c2nnnn2Cc2cccs2)N2CCN(C3CCCCC3)CC2)cc1` (centres unmarked), the “hERG current change (%, negative = inhibition) at 1uM” value was found to be -46.6%. On to `Cc1cc(CSc2ccccc2C(=O)O)on1`, for which the “hERG current change (%, negative = inhibition) at 1uM” value is 11.6%.

On to `O=C(Nc1ccnn1C1CCN(Cc2ccc(C#CCCO)cc2)CC1)c1cccc(F)c1`, for which the “hERG current change (%, negative = inhibition) at 1uM” value is given as -37.5%. Consider `CCCc1nnc(SCC(=O)Nc2ccc(OC)cc2)n1N`, for which the “hERG current change (%, negative = inhibition) at 1uM” value worked out at 11.1%.

On to `CCN1CCN(c2ncnc3sc(C(=O)Nc4ccccc4F)c(C)c23)CC1`, for which the “hERG current change (%, negative = inhibition) at 1uM” value is listed as -50.9%. The value for `Cc1cc(C)c2c(CN3CCN(Cc4ccc5c(c4)OCO5)CC3)cc(=O)oc2c1` was -50.3%. The value for `CCCCn1c(SCC(=O)NC2CCCC2)nc2ccccc2c1=O` was 4.94%; that for `Cc1c(C(=O)Nc2nccs2)oc2ccc(F)cc12` was 14.5%; that for `Cc1ccc(OCC(=O)N2CCN(C(=O)c3ccc([N+](=O)[O-])cc3)CC2)cc1` was -19.5%. For `Cc1noc(C)c1CSCC(=O)N1CCN(c2ccc(F)cc2)CC1` the value was -17.9%; for `Cc1ccc(C(=O)N/C(=C/c2ccc(Cl)cc2)C(=O)N2CCOCC2)cc1`, -9.41%; for `CC1CCN(C(=O)C2CCN(CCCc3ccccc3)CC2)CC1.O=C(O)C(=O)O`, -23.5%.

Consider `O=C(c1cc2nc(-c3ccco3)cc(C(F)(F)F)n2n1)N1CCCc2ccccc21`, for which the “hERG current change (%, negative = inhibition) at 1uM” value is recorded as 16.9%. `CC(Cc1ccccc1Sc1ccccc1)N(C)C.O=C(O)/C=C\C(=O)O` (centres unmarked): the “hERG current change (%, negative = inhibition) at 1uM” value is given as -60.6%. For `COc1ccc(C(C)n2c(C)c3c(C)nnc(C)c3c2C)cc1` (centres unmarked) the value was -52.3%; for `Cc1ccc2[nH]c(=O)c(CN(Cc3nnnn3Cc3ccccc3)C3CCCC3)cc2c1`, 11.9%.

On to `COc1ccc(N(CC(O)CN2CCCCC2)S(=O)(=O)c2ccc(C)cc2)cc1` (centres unmarked), for which the “hERG current change (%, negative = inhibition) at 1uM” value is on record as -82.9%. The value for `O=C(Nc1cccc(O)c1)c1ccc(C(=O)c2ccccc2)o1` was -1.55%; that for `Clc1ccc2[nH]c3c(NCCN4CCOCC4)ncnc3c2c1` was -2.76%. `COc1ccccc1/C=C/CN1CCC(Oc2ccc(C(=O)N3CCCCC3)cc2)CC1`: the “hERG current change (%, negative = inhibition) at 1uM” value is 7.23%.

As to `O=C(c1sc2cc([N+](=O)[O-])ccc2c1Cl)N1CCOCC1`, the “hERG current change (%, negative = inhibition) at 1uM” value was 0.235%. For `COc1ccc(Br)cc1C(=O)Nc1ccccc1N1CCN(C(=O)c2ccccc2)CC1` the value was 7.55%; for `COc1ccc(CCn2c(=N)c(S(=O)(=O)c3ccccc3)cc3c(=O)n4ccccc4nc32)cc1`, 10.8%; for `CCOC(=O)c1c(NC(=S)Nc2ccccc2)sc2c1CCN(CCc1ccccc1)C2`, 2.54%. For `O=C(NCc1ccco1)C1CCCN(S(=O)(=O)c2cc(Cl)ccc2Cl)C1` (centres unmarked) the value was 2.52%. The value for `COc1cccc(C(=O)CN(C(=O)c2ccc(Cl)cc2Cl)N2C(=O)c3ccccc3C2=O)c1` was 8.71%; that for `Cc1nc2ccc(Br)cc2c2c1CC(CO)O2` (centres unmarked) was 15.9%. Consider `O=[N+]([O-])c1ccccc1/C=C\C=N\N1CCN(c2ccccc2)CC1`, for which the “hERG current change (%, negative = inhibition) at 1uM” value worked out at -7.95%. The value for `Cc1cccc(CN2CCN(Cc3cccc(-n4cccn4)c3)CC2CCO)n1` (centres unmarked) was -13.6%. For `COc1ccc(N=C2SC(CC(=O)Nc3ccccc3)C(=O)N2CCN2CCOCC2)cc1` (centres unmarked) the value was 3.66%; for `O=C1C=C(NCc2ccco2)CC(c2ccc(Cl)cc2)C1` (centres unmarked), -34.8%.

With `OCC1(CCc2ccccc2)CCN(Cc2cc(F)ccc2-n2cccn2)CC1`, the “hERG current change (%, negative = inhibition) at 1uM” value is on record as -85.3%. On to `O=C(O)C(O)C(O)C(=O)O.O=C(c1ccc(F)cc1)C1CCN(CCn2c(=O)[nH]c3ccccc3c2=O)CC1`, for which the “hERG current change (%, negative = inhibition) at 1uM” value was -9.52%. For `CCCc1c(C)[nH]c2nc3ccccc3n2c1=O` the value was 11.4%; for `COc1cccc(N2CCN(S(=O)(=O)c3c(C)[nH]c(C)c3C(=O)N3CCCCC3)CC2)c1`, 15.2%; for `O=C1c2ccccc2C(=O)c2c1cccc2N1CCN(CCO)CC1`, -64.7%. The value for `COc1cccc(CN2CCN(Cc3cccn3-c3cccnc3)CC2CCO)c1` (centres unmarked) was -62.2%; that for `N#Cc1ccccc1OCCCNC1CCCC1.O=C(O)C(=O)O` was 2.23%; that for `COc1cccc(N2CCN(C(=O)Cn3c(=O)oc4ccccc43)CC2)c1` was 4.28%. Take `CCN1CCN(c2nc(-c3cccnc3)nc3ccccc23)CC1.Cl`: the “hERG current change (%, negative = inhibition) at 1uM” value was found to be -18.4%. For `COC(=O)C(C)Sc1nc2c(c(=O)[nH]c(=O)n2C)n1CCC(C)C` (centres unmarked) the value was 4.51%. For `CC(C)(C)OC(=O)N[C@@H](Cc1ccccc1)c1nnc(S(=O)(=O)Cc2ccccc2)o1` the value was 5.19%; for `CCOc1ccccc1CN1CCN(Cc2cccc3c2OCO3)CC1CCO` (centres unmarked), -2.66%; for `CCN(CC)CCSc1nnc2c3ccccc3n(Cc3ccccc3)c2n1`, -73.4%. As for `COc1ccc(/C=C(/NC(=O)c2ccccc2)C(=O)N2CCCC2)cc1OC`, the “hERG current change (%, negative = inhibition) at 1uM” value is 14.3%.

Regarding `Cc1ccc2nc3c(cc(C(=O)NCCc4ccccc4)c(=N)n3CCN3CCOCC3)c(=O)n2c1`, the “hERG current change (%, negative = inhibition) at 1uM” value is -82.9%.

Consider `CCO[C@@H]1OC(C(=O)N2CCN(C)CC2)=C[C@H](c2csc3ccccc23)[C@H]1CCCO`, for which the “hERG current change (%, negative = inhibition) at 1uM” value is 0.669%. For `O=C(CNC(=O)c1nc[nH]c1C(=O)NCC(=O)OCc1ccccc1)OCc1ccccc1` the value was 10.3%; for `CN1CCN(c2ccc([N+](=O)[O-])cc2NC(=O)c2ccccc2Cl)CC1`, -75.6%. `CCCCN(CCCC)/C(N)=N/c1nc(C)cc(C)n1`: the “hERG current change (%, negative = inhibition) at 1uM” value is listed as -51.8%. The value for `CS(=O)(=O)Nc1ccc(Cc2noc(-c3ccc4[nH]cc(CCN)c4c3)n2)cc1.O` was 18.4%; that for `COc1ccc(NC(=O)COc2cccnc2[N+](=O)[O-])cc1OC` was 15.8%; that for `CC1CN(c2nn3c(=O)c4ccccc4nc3c3ccccc23)CC(C)O1` (centres unmarked) was -0.465%. For `CCN1CCN(C(=O)COc2ccc(S(=O)(=O)Nc3ccc(Cl)cc3)cc2)CC1` the value was 12.1%. For `COc1cc(CCC(=O)OCC(=O)Nc2ccc(C)cc2Cl)cc(OC)c1OC`, the “hERG current change (%, negative = inhibition) at 1uM” value turned out to be 15.1%. As to `O=C(c1cc([N+](=O)[O-])ccc1Cl)N1CCN(c2ccccc2)CC1`, the “hERG current change (%, negative = inhibition) at 1uM” value is recorded as 4.13%. For `O=C(Cc1ccc(Cl)cc1)NCC(=O)N1CCCCCC1` the value was 4.89%; for `C/C(=N\Nc1nc2ccccc2[nH]1)c1ccccn1`, -55.5%. For `CC(=O)Nc1ccc(S(=O)(=O)Oc2ccc(N3C(=O)C4CCCCC4C3=O)cc2)cc1` (centres unmarked) the value was 15.5%. Turning to `CSc1ccc(/C=N/N2CCN(Cc3ccccc3Cl)CC2)cc1`, the “hERG current change (%, negative = inhibition) at 1uM” value is listed as 9.96%. For `CCOC(=O)c1sc2nc[nH]c(=O)c2c1C` the value was 12.6%; for `O=C(O)C1CSC(c2ccccc2)N1C(=O)c1ccco1` (centres unmarked), 10%. For `CC(NC(=O)C1CCC1)c1ccc2c(c1)OCO2` (centres unmarked) the value was -3.43%; for `COc1ccccc1C1=NCc2nnc(CSC)n2-c2ccc(Cl)cc21`, 0.0726%; for `Cl.NS(=O)(=O)c1ccc(CCNCc2cc(Br)ccc2OCc2ccccc2)cc1`, -44.9%. The value for `CCCCn1c(=NC(=O)c2ccco2)c(C(=O)OCC)cc2c(=O)n3cccc(C)c3nc21` was -16.5%; that for `COc1ccc(/C=C(/NC(=O)c2ccccc2)C(=O)NCc2ccncc2)cc1` was -12.6%. For the compound `CCN(CC)CCCN(C(=O)c1ccco1)c1nc(-c2ccc(Cl)cc2)cs1.Cl`, the “hERG current change (%, negative = inhibition) at 1uM” value was -25.5%. For `CCCN(CCC)C(=O)Nc1cc(Cl)ccc1OC` the value was 14.4%; for `N/C(=N\OC(=O)c1cc(-c2ccccc2)nc2ccccc12)c1ccncc1`, 8.01%.

In the case of `COc1ccc(NC(=O)CN2CCN(CC(=O)Nc3ccccc3Cl)CC2)c(OC)c1`, the “hERG current change (%, negative = inhibition) at 1uM” value was -48%. Regarding `c1ccc(-c2nc(N3CCCCCC3)c3ccccc3n2)nc1`, the “hERG current change (%, negative = inhibition) at 1uM” value was -82.3%. The value for `O=C1OCCC1Sc1nc2ccccc2c(=O)n1Cc1ccccc1` (centres unmarked) was -64.6%. For `Cc1ccc(NC(=O)CCN2CCOCC2)cc1C` the value was 11.1%; for `O=C(CSc1nc2[nH]ncc2c(=O)[nH]1)Nc1ccc(F)cc1`, 13.3%; for `O=C1CC2(CCN(C(=O)c3ccccc3F)CC2)Oc2ccccc21`, -47.9%. The value for `CC(C)NC(=O)C1CCN(C2CCN(C(=O)Cc3ccc4c(c3)OCO4)CC2)CC1` was 4.98%.

On to `OCC1(CCc2ccccc2)CCN(C/C=C/c2ccccc2)CC1`, for which the “hERG current change (%, negative = inhibition) at 1uM” value is -86.4%. As for `Cn1c(CCN2CCOCC2)nc2cc(NC(=O)COc3ccc(Cl)cc3)ccc21`, the “hERG current change (%, negative = inhibition) at 1uM” value was 2%. As for `CC(=O)Nc1ccc2c(c1)nc(CCN1CCN(c3ccccn3)CC1)n2C`, the “hERG current change (%, negative = inhibition) at 1uM” value came to 12%. The value for `CCCCn1c(=O)c(-c2ccccc2)c(O)c2ccccc21` was 16.3%; that for `CCOC(=O)N1CCN(C(=O)Nc2ccc3nc(C)c(C)nc3c2)CC1` was 4.44%. For `O=c1cc(NCc2ccco2)c2ccccc2o1` the value was 11.6%. On to `COc1ccc(Cn2nnnc2C(c2ccc(F)cc2)N2CCN(C3CCCC3)CC2)cc1` (centres unmarked), for which the “hERG current change (%, negative = inhibition) at 1uM” value is reported as -15%. For `CCCCCCCNC(=O)C1(CC2CC(c3ccc(Cl)cc3)=NO2)CCN(C(=O)CCCCCBr)CC1` (centres unmarked) the value was -52.1%; for `COc1ccc(CCNC(=O)c2ccc3nc(N4CCOCC4)sc3c2)cc1OC`, 4.99%; for `COc1cccc(-n2c(SCC(=O)Nc3nccs3)nnc2-c2ccoc2C)c1`, -84.6%. Take `Cc1nn(-c2ccccc2)c(Cl)c1/C=C(\CC(=O)O)c1nc2ccccc2s1`: the “hERG current change (%, negative = inhibition) at 1uM” value turned out to be 2.95%. Take `O=C(NCCc1ccccc1)c1ccc2nccnc2c1`: the “hERG current change (%, negative = inhibition) at 1uM” value was 20.4%. The value for `c1ccc2c(NC3CCCC3)nnc(NC3CCCC3)c2c1` was -70.4%.
